Measurements reported in PubChem BioAssay AID1117319 (Southern Research Institute, 2015).
Several values for one entry are separate records, joined by “and”; a condition that tells them apart may be missing. Equal entries are not always repeated. Out of some 260,000 compounds screened, about 1,500 (0.58%) were called active. Another 5% or so got no clear call; they are omitted.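 The calls were made as follows: active = inhibition above a set limit at one or more doses, reproduced on every date tested; inconclusive = results disagree between test dates, or hit never tested in dose response; inactive = the rest.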 These entries were drawn from the full list. Entries with a potency or affinity are not part of this list.

molecular target: Virion infectivity factor (Human immunodeficiency virus type 1 group M subtype B (isolate BH10)) + Virion infectivity factor (Human immunodeficiency virus type 1 group M subtype B (isolate BRU/LAI)) + Virion infectivity factor (Human immunodeficiency virus type 1 group M subtype B (isolate PCV12)) + Virion infectivity factor (Human immunodeficiency virus type 1 group M subtype B (isolate HXB2)) + DNA dC->dU-editing enzyme APOBEC-3G (Homo sapiens) (UniProt P69720+P69721+P69722+P69723+Q9HC16); test: HIV-1 Vif–A3G interaction blockers – biochemical, TR-FRET, GST-Vif 1-94, biotin-A3G peptide, dose response retest, primary screen (AID 1117319); details: TR-FRET GST-Vif / biotin-A3G peptide binding; active compounds read high;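 also: Vif residues 1-94 fused to GST binding biotinylated APOBEC3G peptide 110-148; 0% = full assay without inhibitor and 100% = GST in place of GST-Vif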

inhibition, inactive:
Cc1ccc(-c2cn3c(n2)SCC3)cc1 -0.83%
Oc1ccc(-c2cn3c(n2)SCC3)cc1 1.62%
CC(=O)c1cccc(CN2CCN(Cc3ccc(C)cc3)C(CCO)C2)c1 (stereo unspecified) -2.61%
COC(=O)C(C)(C)ONC(=O)Nc1ccccc1Br 23.3%
CC1(C)Cc2c(C#N)c(N3CCN(C(=O)c4ccccc4Cl)CC3)nc(-c3ccco3)c2CS1 15%
CC1CCN(c2nc(-c3ccco3)c3c(c2C#N)CC(C)(C)OC3)CC1 27.3%
COC(=O)C1=C(C)Nc2nnnn2C1c1cc(OC)ccc1OC (stereo unspecified) -7.75%
CCCCN(CC)CCNC(=O)c1nn(-c2ccc(OC)cc2)c(=O)c2c1c1ccccc1n2C 6.38%
CCCOc1ccccc1C1NC(=O)NC(C)=C1C(=O)OCc1ccccc1 (stereo unspecified) -9.5%
CCCCOc1ccccc1C1NC(=O)NC(C)=C1C(=O)OCCOCC (stereo unspecified) 2%
CCc1nnc(NS(=O)(=O)c2ccc(NC(=S)Nc3ccc(F)cc3)cc2)s1 -0.27%
CC[n+]1c(/C=C/C=C/N(C(C)=O)c2ccccc2)sc2ccccc21 8.36%
CCN1/C(=C/C(C)=C/c2sc3ccccc3[n+]2CC)Sc2ccccc21 -17.9%
CCN(CC)CCN=C1CCCc2ccccc2N1 0.69%
O=C(Nc1cccc(S(=O)(=O)N2CCOCC2)c1)c1cc2ccccc2o1 -1.28%
CC(=O)Oc1ccc(/C=N/NS(=O)(=O)c2ccccc2)cc1 -10.3%
Cc1ccc(S(=O)(=O)c2c(N)n(Cc3ccco3)c3nc4ccccc4nc23)cc1C 5.39%
Cc1ccc(S(=O)(=O)c2c(N)n(Cc3ccco3)c3nc4ccccc4nc23)cc1 2.43%
Cc1ccn2c(/C=N/OCc3ccc(F)cc3)c(-c3ccc(Cl)cc3)nc2c1 -1.15%
CCCCN(CCCC)CC1OCc2ccccc2CO1 -2.33%
COc1ccc(-c2nn(-c3ccccc3)cc2CNC[C@H]2O[C@@H](n3cnc(C(N)=O)n3)[C@H](O)[C@@H]2O)cc1 12.8%
CCC(C)Nc1nc(C)nc2c1oc1ccccc12 (stereo unspecified) -0.82%
CC(=O)c1sc(=S)n(Cc2ccccc2)c1C -9.02%
COc1cc2c(cc1O)C(Cc1ccc(O)cc1)NCC2 (stereo unspecified) -2.34%
COc1cc2c(cc1OC)C(Cc1ccc(O)cc1)NCC2 (stereo unspecified) 16.4%
CC(Oc1ccccc1F)c1nnc(SCC(=O)NCc2ccc3c(c2)OCO3)o1 (stereo unspecified) -7.49%
COc1ccc(-n2cc(-c3ccc(Cl)cc3)[nH]c2=S)cc1 -54.3%
O=C(c1ccc(Cl)cc1)C1CCCN(Cc2cccn2-c2ccccn2)C1 (stereo unspecified) -9.46%
CCOc1cc(C(=S)N2CCOCC2)ccc1OC(=O)c1ccc(C)cc1 4.9%
N#C/C(=C(/O)COc1ccc(Cl)cc1)c1nc2ccccc2s1 5.6%
CC(C)NCC(O)c1cc(O)cc(O)c1 (stereo unspecified) 5.35%
CCC(NC(C)C)C(O)c1ccc(O)c(O)c1 (stereo unspecified) -1.98%
COc1ccc([C@H](C)NC[C@H](O)c2ccc(O)c(NC=O)c2)cc1 26%
CC(C)NCC(O)c1ccc(NS(C)(=O)=O)cc1 (stereo unspecified) 4.04%
CNC[C@H](O)c1cccc(O)c1 -0.43%
CCC(c1ccccc1)C(CC)c1cc(O)c(O)c(O)c1 (stereo unspecified) 27.3%
CN1/C(=C\C(=O)COC(=O)c2ccccc2O)C(C)(C)c2ccccc21 -8.33%
Cc1occc1-c1nnc(SCC(=O)Nc2ccccc2)n1C 1.99%
Oc1cccc(/C=N/N2CCN(c3ccccn3)CC2)c1 3.52%
CCN(CC)S(=O)(=O)c1cccc(-c2nn(-c3ccccc3)cc2/C=C(\C#N)C(=O)NCc2ccco2)c1 -3.43%
CCOc1ccc(CCNC(=O)C2CCN(S(=O)(=O)N3CCC(C)CC3)CC2)cc1OCC -6.54%
CCOc1ccc(CCNC(=O)C2CC=CCC2C(=O)OC(C)C)cc1OCC (stereo unspecified) 0.89%
CCOC(=O)c1[nH]c2cc(OC)c(OC)cc2c1NC(=O)CN1CCN(c2ccc(OC)cc2)C(C)C1 (stereo unspecified) 23%
Cc1cc(C(=O)N/N=C/c2ccc(-c3cccc(Cl)c3)o2)n[nH]1 -2.03%
Cc1ccc(-c2cc(N)n(-c3ccccc3)n2)cc1 -2.7%
Cc1ccc(-c2cc(N)n(-c3ccc(C)cc3)n2)cc1 -11.3%
CCOC(=O)c1ccc(N2C(=O)C3CC=C(C)CC3C2=O)cc1 (stereo unspecified) 24.6%
COc1ccc(C(=O)N/N=C/c2c(CO)cnc(C)c2O)cc1 8.42%
O=C(N/N=C/c1cccnc1)c1ccccc1 -11.7%
Cc1ncc(CO)c(/C=N/NC(=O)c2cc(Br)ccc2O)c1O 11%
O=C(N/N=C\c1cccnc1)c1ccccc1O -5.54%
Cc1ccc(NC2=NCCCCC2)cc1 0.64%
CCN(CC)C(=O)[C@H]1C[C@H](CC(=O)NC(C)(C)C)C(=O)N2CCc3c([nH]c4ccc(Cl)cc34)[C@]12C -8.68%
CNC(=O)CN(C1CCCCC1)S(=O)(=O)c1ccc(F)cc1 -2.39%
Cn1cccc1Cc1nnc(SCC(=O)NCc2ccco2)n1CCc1ccccc1 1.07%
CC1C/C(=C/c2cccn2C)C(=O)/C(=C/c2cccn2C)C1 (stereo unspecified) 32.9%
Cn1cccc1/C=C1\CC(C(C)(C)C)C/C(=C\c2cccn2C)C1=O (stereo unspecified) 1.11%
O=C1/C(=C/c2ccccc2)SC(=S)N1N1C(=O)C2CC2C1=O (stereo unspecified) -1.11%
CC(C)Cc1nnc(NC(=O)c2cccc(S(=O)(=O)N3CCN(C)CC3)c2)s1 3.22%
O=C(/C=C/c1ccccc1[N+](=O)[O-])OCC(=O)c1ccccc1 -4.21%
Cc1ccc(C(=O)CSc2nc3cccnc3n2C)cc1 6.72%
O=C(COc1cc(Cl)c(Cl)cc1Cl)NCCN1CCOCC1 8.15%
Cc1nnc(NC(=O)CCC(=O)NCc2ccco2)s1 6.21%
NC(=O)COC(=O)c1ccc(C(=O)C(=O)c2ccccc2)cc1 4.49%
NC(=O)COC(=O)c1ccc(-c2ccccc2)cc1 -9.63%
O=C(CSC(=S)N1CCOCC1)Nc1ncc2c(n1)CCCC2=O 1.41%
O=C(NCC(O)c1ccccc1)c1cccs1 (stereo unspecified) -7.1%
Cc1sc(NC(=O)c2ccco2)c(CN2CCN(c3ccccn3)CC2)c1C 17.2%
O=C(O)c1cc(-c2ccc(/C=N/Nc3ccc([N+](=O)[O-])cn3)o2)ccc1Cl 5.44%
NC(=O)N/N=C/c1ccc(-c2ccc([N+](=O)[O-])cc2)o1 0.97%
O=C(CCNC(=O)c1ccc([N+](=O)[O-])cc1)Nc1cc(Cl)ccc1N1CCOCC1 -3.46%
CCCCC(=O)NC(=S)Nc1cc(C(=O)O)ccc1OC 6.07%
CC(=O)NC(=S)Nc1cc(C(=O)O)ccc1Cl -3.72%
CCCCC(c1nnnn1CCOC)N1CCN(C(=O)c2ccco2)CC1 (stereo unspecified) 32.8% and -5.2%
Cc1ccc(CN(C)C(=O)CN2C(=O)NC3(CCCc4ccccc43)C2=O)c(C)c1 (stereo unspecified) -3.76%
CN(C)C(=O)CSc1nnc(Cc2ccccc2)n1Cc1ccco1 7.45%
O=C(Nc1cccc(-c2nnn(CC(=O)N3CCc4ccccc4C3)n2)c1)C1CCC1 -4.46%
CC(C)CC(=O)Nc1ccccc1-c1nnn(CC(=O)N2CCc3ccccc3C2)n1 10.6%
CC(=O)NCCOc1cccc2ccccc12 4.94%
CC(=O)NN1C(=O)/C(=C\c2ccc(Cl)cc2)SC1=S 7.42%
CC(=O)NN1C(=O)/C(=C\c2ccccc2)SC1=S 1.87%
CC(=O)NN1C(=O)/C(=C/c2ccc(C(C)C)cc2)SC1=S -3.47%
CC(=O)NN1C(=O)/C(=C\c2ccc(C)cc2)SC1=S -1.41%
O=C(c1nc(-c2ccccc2)n(-c2ccccc2)n1)N1CCCCCC1 2.5%
O=C(NNC(=O)c1cc(Cl)ccc1O)c1cccc(S(=O)(=O)N2CCOCC2)c1 4.69%
COc1cccc(C(=O)NCc2ccc(N3CCN(C(=O)OC(C)(C)C)CC3)cc2)c1 4.61%
CCN(CC)c1ccc(C(=O)Nn2cnc3ccccc3c2=O)cc1 -13%
Cc1cc(-c2csc(N)n2)c(C)n1Cc1ccco1 20.6%
CCNc1nc(-c2cc(C)n(Cc3ccco3)c2C)cs1 8.76%
Cc1ccccc1NS(=O)(=O)c1cc(C(=O)NCCSC2CCCCC2)ccc1C 4.25%
CCCCCCCCn1c2c(c(=N)c3ccccc31)CCC2 1.93%
Cc1cc(C)c2c(=O)[nH]c(=O)n(Cc3ccccc3)c2n1 11.8%
O=C1CN(/N=C/c2ccc([N+](=O)[O-])o2)C(=O)N1 6.04%
O=C1NC(=S)S/C1=C\c1cccc([N+](=O)[O-])c1 0.14%
CCC1(C)Cc2ccccc2-c2nc(NCCCO)n(-c3ccccc3)c(=O)c21 (stereo unspecified) -4.2%
CC(C)COC(=O)Nc1nnc(SCCOc2ccccc2)s1 -6.77%
